# In ChEMBL document CHEMBL3988442, “University of Dundee, Small-Polar-MMV Screening Library” (2021):
# Target: T1, Methionyl-tRNA synthetase, putative (Leishmania donovani (strain BPK282A1)) (UniProt E9BF75)
# T1 sequence (whole entry): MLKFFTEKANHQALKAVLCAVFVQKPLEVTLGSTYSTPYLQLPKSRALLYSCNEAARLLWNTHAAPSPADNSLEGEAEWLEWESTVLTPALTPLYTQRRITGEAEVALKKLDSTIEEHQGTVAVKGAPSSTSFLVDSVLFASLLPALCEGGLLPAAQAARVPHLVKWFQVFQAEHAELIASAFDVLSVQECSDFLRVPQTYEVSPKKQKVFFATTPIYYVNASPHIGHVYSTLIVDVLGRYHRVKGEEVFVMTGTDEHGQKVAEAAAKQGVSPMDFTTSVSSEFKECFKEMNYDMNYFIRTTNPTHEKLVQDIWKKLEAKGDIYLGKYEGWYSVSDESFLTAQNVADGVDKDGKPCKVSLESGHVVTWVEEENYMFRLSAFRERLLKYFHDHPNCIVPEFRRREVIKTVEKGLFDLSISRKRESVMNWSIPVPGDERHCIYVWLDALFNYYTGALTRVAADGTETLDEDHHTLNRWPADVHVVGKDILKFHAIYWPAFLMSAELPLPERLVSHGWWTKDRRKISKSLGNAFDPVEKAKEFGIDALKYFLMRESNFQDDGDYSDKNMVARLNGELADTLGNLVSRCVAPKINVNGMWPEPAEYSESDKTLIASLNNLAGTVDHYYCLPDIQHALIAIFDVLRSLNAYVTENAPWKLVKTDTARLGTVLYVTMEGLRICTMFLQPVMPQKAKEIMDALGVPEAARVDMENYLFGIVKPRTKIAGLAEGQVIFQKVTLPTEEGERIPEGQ
# Assay: Leishmania donovani Methionine tRNA synthetase (LdMetRS):v7. Dose response assay
# Assay type: functional
# Design: conc 80 nM, time 150 minutes
smiles,measurement,setting,value
Cc1nc(N2CCNC(=O)CC2C)c2c(CC(C)C)csc2n1 (configuration not stated),PXC50,MAX_EFFECT 4.918032787,< 4
same,PXC50,MAX_EFFECT 7.486631016,< 4
Cc1nc(NCCCS(N)(=O)=O)c2c3c(sc2n1)CCC3,PXC50,MAX_EFFECT 5.319148936,< 4
same,PXC50,MAX_EFFECT 8.29015544,< 4
Cc1sc2nc(-c3cccnc3)nc(NCCOCCO)c2c1C,PXC50,MAX_EFFECT 9.042553191,< 4
same,PXC50,MAX_EFFECT 9.844559585,< 4
Cn1ncc2c(NCCO)nc(NCCCO)nc21,PXC50,MAX_EFFECT 7.543520309,< 4
Cc1sc2nc(CCN)nc(N3CCS(=O)(=O)CC3)c2c1C,PXC50,MAX_EFFECT 6.266318538,< 4
same,PXC50,MAX_EFFECT 7.049608355,< 4
Cc1cc(Br)sc1CNCCCNc1cc(=O)c2ccccc2[nH]1,PXC50,"BOTTOM 0.0, HILLSLOPE 1.706331743, MAX_EFFECT 106.0465116, TOP 103.2080248",6.25
same,PXC50,"BOTTOM 0.0, HILLSLOPE 2.906661209, MAX_EFFECT 104.1958042, TOP 102.1210588",6.14
O=C(NCC1CCCCN1C(=O)c1cccc2ccccc12)c1ccccc1 (configuration not stated),PXC50,"BOTTOM 0.770786067, HILLSLOPE 2.128077678, MAX_EFFECT 96.73659674, TOP 102.5562093",4.68
same,PXC50,"BOTTOM 1.426381969, HILLSLOPE 1.713383958, MAX_EFFECT 97.20930233, TOP 108.6916663",4.55
N[C@H](COc1cccc(F)c1Oc1ccc(Cl)cc1)Cc1ccccc1,PXC50,"BOTTOM 1.014480123, HILLSLOPE 1.236846962, MAX_EFFECT 63.97515528, TOP 100.0",4.22
same,PXC50,"BOTTOM 4.768215501, HILLSLOPE 2.241755438, MAX_EFFECT 75.26652452, TOP 100.0",4.22
COCCNC(=O)c1ccc2ccc(N3CCN(S(C)(=O)=O)CC3)n2c1,PXC50,"BOTTOM 1.198316498, HILLSLOPE 2.008751015, MAX_EFFECT 51.91956124, TOP 53.93938429",4.75
same,PXC50,MAX_EFFECT 47.36842105,< 4
CS(=O)(=O)N1CCN(c2ccc3ccc(C(=O)NCCc4ccccc4)cn23)CC1,PXC50,"BOTTOM 2.353808238, HILLSLOPE 2.745183605, MAX_EFFECT 51.67464115, TOP 50.17202443",5.02
same,PXC50,"BOTTOM 6.057044372, HILLSLOPE 2.135645997, MAX_EFFECT 57.03839122, TOP 56.72145826",4.82
COCC(C)NC(=O)c1ccc2ccc(N3CCN(S(C)(=O)=O)CC3)n2c1 (configuration not stated),PXC50,"BOTTOM 3.011130377, HILLSLOPE 1.725207909, MAX_EFFECT 55.66037736, TOP 58.49588417",4.74
same,PXC50,MAX_EFFECT 48.85844749,< 4
O=C(c1c[nH]cn1)N1CCC(F)(F)C2(CCN(c3cnccn3)C2)C1 (configuration not stated),PXC50,MAX_EFFECT 1.584507042,< 4
same,PXC50,MAX_EFFECT 3.800475059,< 4
Cc1cc(C(F)(F)F)nc(N2CCN(Cc3nccn3C)CC2)n1,PXC50,MAX_EFFECT 3.571428571,< 4
same,PXC50,MAX_EFFECT 6.313131313,< 4
Cc1ncc(CNc2cnccc2CO)s1,PXC50,MAX_EFFECT 4.225352113,< 4
same,PXC50,MAX_EFFECT 9.814814815,< 4
Cc1ccc(N2CCC3(CN(Cc4cccs4)CCC3(F)F)C2)nn1 (configuration not stated),PXC50,MAX_EFFECT 4.988662132,< 4
same,PXC50,MAX_EFFECT 10.8411215,< 4
O=C(NCC1(O)CCCCC1)c1cc(=O)c2ccc(F)c(O)c2o1,PXC50,MAX_EFFECT 5.582137161,< 4
same,PXC50,MAX_EFFECT 7.485604607,< 4
O=C(NCC1(O)CCC(F)(F)CC1)c1cc(=O)c2cc(O)ccc2o1,PXC50,MAX_EFFECT 6.858054226,< 4
same,PXC50,MAX_EFFECT 7.869481766,< 4
OC1CN(c2nc(C3CC3)nc3sc4c(c23)CCCC4)C1,PXC50,MAX_EFFECT 6.914893617,< 4
same,PXC50,MAX_EFFECT 8.808290155,< 4
Cc1nc(N[C@@H](C)C(=O)O)c2c3c(sc2n1)CCCC3,PXC50,MAX_EFFECT 7.446808511,< 4
same,PXC50,MAX_EFFECT 9.32642487,< 4
FC(F)(F)c1nc(N2CCOCC2)nc2c1CCCCC2,PXC50,MAX_EFFECT 7.808564232,< 4
same,PXC50,MAX_EFFECT 8.396946565,< 4
CNC(=O)CNc1nc(C)nc2sc3c(c12)CCC3,PXC50,MAX_EFFECT 7.888040712,< 4
same,PXC50,MAX_EFFECT 9.319899244,< 4
Cc1nc(N[C@H](C(=O)O)C(C)C)c2c3c(sc2n1)CCCC3,PXC50,MAX_EFFECT 7.978723404,< 4
same,PXC50,MAX_EFFECT 8.29015544,< 4
COCCNc1nc(-c2ccc(C)cc2)cc(C(F)(F)F)n1,PXC50,MAX_EFFECT 7.978723404,< 4
same,PXC50,MAX_EFFECT 8.29015544,< 4
CCc1cc2c(NC(CC(C)C)C(=O)O)nc(C)nc2s1 (configuration not stated),PXC50,MAX_EFFECT 8.0,< 4
same,PXC50,MAX_EFFECT 13.22751323,< 4
CC(=O)NCCNc1nc(-c2cccnc2)nc2sc(C)c(C)c12,PXC50,MAX_EFFECT 9.574468085,< 4
same,PXC50,MAX_EFFECT 10.3626943,< 4
Cc1nc(NCc2noc(C3CCCO3)n2)c2ccsc2n1 (configuration not stated),PXC50,MAX_EFFECT 9.660574413,< 4
same,PXC50,MAX_EFFECT 12.53263708,< 4
Cc1nc(N2CCC(C)CC2)c2ccsc2n1,PXC50,MAX_EFFECT 9.848484848,< 4
same,PXC50,MAX_EFFECT 11.2244898,< 4
CN1CCN(c2ccc3ccc(C(=O)N4CCCO4)cn23)CC1,PXC50,MAX_EFFECT 9.85915493,< 4
same,PXC50,MAX_EFFECT 16.48148148,< 4
Cc1cc(C(F)(F)F)nc(N(C)Cc2c(C)noc2C)n1,PXC50,MAX_EFFECT 10.44386423,< 4
same,PXC50,MAX_EFFECT 10.70496084,< 4
